Our source for the Potency and activity, negative = cell killing values is PubChem BioAssay (NCATS).

The subject of assay [1] is MCC-13. The assay can be described thus: qHTS assay to identify novel small-molecules to repurpose for Merkel cell carcinoma treatment (AID 1296009). Further: nearly all actives have a fitted effect of over 60% in size. Further: potency means the concentration at half of the fitted maximal effect. As to conditions: MCC and control cell lines, CellTiter-Glo viability, 72 h; series mostly up to 46 µM. A digest of the protocol: (§1)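 Dose-response viability screen; 72 hr exposure at 37 degree celsius; CellTiter-Glo added, 10 min room temperature, luminescence read; RLUs scaled between no-cell and DMSO wells.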
Background: qHTS replaces the single test concentration by a dilution series.

Assay [2] deals with MKL-1. Described as above. Conditions: MCC and control cell lines, CellTiter-Glo viability, 72 h; series mostly up to 46 µM. A digest of the protocol: as §1
For orientation: ATP-based viability assays read luminescence as a measure of living cells.

The subject of assay [3] is MKL-2. The description is as above. Conditions: MCC and control cell lines, CellTiter-Glo viability, 72 h; series mostly up to 46 µM. A digest of the protocol: as §1
Assay [4] deals with UISO. The description is as above. As to conditions: MCC and control cell lines, CellTiter-Glo viability, 72 h; series mostly up to 46 µM. The method, boiled down:
as §1

Assay [5] deals with WaGa. The description is as above. As to conditions: MCC and control cell lines, CellTiter-Glo viability, 72 h; series mostly up to 46 µM. A digest of the protocol: as §1
Assay [6] has as its system C33A. The assay can be described thus: Primary qHTS to identify gynecologic anti-cancer compounds using libraries of approved drugs and bioactive compounds (AID 1345084). Further: nearly all actives have a fitted effect of over 55% in size. Conditions: Gynecologic cancer cell panel viability, ATPlite luminescence, 48 h; series mostly up to 57.5 µM. A digest of the protocol: (§2)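 ATP-based viability (ATPlite), 1,000 cells/well, 16 h pre-incubation, 48 h compound at 37 C, 5% CO2, 15 min RT before read.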

Assay [7] relates to CAOV3. The description is as above. Conditions: Gynecologic cancer cell panel viability, ATPlite luminescence, 48 h; series mostly up to 57.5 µM. A digest of the protocol:
as §2

Assay [8] concerns CASKI. Described as above. Conditions: Gynecologic cancer cell panel viability, ATPlite luminescence, 48 h; series mostly up to 57.5 µM. A digest of the protocol: as §2
For assay [9], the system named is Es-2. The assay is described as above. Conditions: Gynecologic cancer cell panel viability, ATPlite luminescence, 48 h; series mostly up to 57.5 µM. The method, boiled down: as §2
For assay [10], the system named is HeLa. The description is as above. As to conditions: Gynecologic cancer cell panel viability, ATPlite luminescence, 48 h; series mostly up to 57.5 µM. The method, boiled down:
as §2

Assay [11] concerns Hek293T. Described as above. Conditions: Gynecologic cancer cell panel viability, ATPlite luminescence, 48 h, control line for the selectivity index; series mostly up to 57.5 µM. A digest of the protocol: as §2
Assay [12] has as its system JEG-3. The description is as above. Conditions: Gynecologic cancer cell panel viability, ATPlite luminescence, 48 h; series mostly up to 57.5 µM. The method, boiled down: as §2
Assay [13] deals with OV90. Described as above. As to conditions: Gynecologic cancer cell panel viability, ATPlite luminescence, 48 h; series mostly up to 57.5 µM. A digest of the protocol:
as §2

The test system of assay [14] is PA-1. The description is as above. Conditions: Gynecologic cancer cell panel viability, ATPlite luminescence, 48 h; series mostly up to 57.5 µM. The method, boiled down:
as §2

Assay [15] deals with SKOV3. The assay is described as above. Conditions: Gynecologic cancer cell panel viability, ATPlite luminescence, 48 h; series mostly up to 57.5 µM. A digest of the protocol: as §2
Assay [16] relates to Tov-21-G. Described as above. As to conditions: Gynecologic cancer cell panel viability, ATPlite luminescence, 48 h; series mostly up to 57.5 µM. The method, boiled down:
as §2

In assay [17] the test system is Tov112D. The description is as above. As to conditions: Gynecologic cancer cell panel viability, ATPlite luminescence, 48 h; series mostly up to 57.5 µM. The method, boiled down:
as §2

A short description of assay [18]: Drug repurposing screens with cells derived from glioblastoma tumor samples (AID 1345199). Further: nearly all actives have a fitted effect of over 40% in size. Further: potency means the concentration at half of the fitted maximal effect. Conditions: GBM patient neurospheres viability, ATP luminescence, 48 h. A digest of the protocol:
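Primary testing used CD133+ neurospheres from four GBM patients, seven concentrations, 48 h exposure and ATP-based viability; confirmation added three slower-growing patient lines.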

Where [19] appears, read: at 45.9 µM (top of the series), tumour line B.
Setting [20] is: at 45.9 µM (top of the series), tumour line D.
The mark [21] stands for this setting: at 46 µM (top of the series), tumour line A.
The mark [22] stands for this setting: at 46.1 µM (top of the series), tumour line C.

“And” between values parts separate entries of the source, which are not always exact repeats. Identical values can stand only once. Results filed as inconclusive are left out. Values without a mark were called inactive. The source made the active and inactive calls. The call rests on the fitted dose curve; in most records, active means well fitted curve in the direction sought with a large enough effect; inconclusive means small, poorly fitted or top-dose-only effect, or another doubt; inactive means no such curve, though single readings can be large; an effect the other way counts as inactive or inconclusive.
On the % scale 0 is the no-effect control and ±100 the full control effect.

Consider `CC(=O)NC(Cc1ccccc1)C(=O)O` (stereo not given), for which the Potency result in assay [1], in [2], in assay [3], in assay [4], in assay [5] and in [6] was “inactive” in each case. For the same molecule, the Potency result in [7], in assay [8], in assay [9], in [10], in assay [11] and in assay [12] was “inactive” throughout. Further, the Potency entry in assay [13], in [14], in assay [15], in [16] and in assay [17] was “inactive” each time. Besides, the activity, negative = cell killing was -12.3% in assay [18] (setting [19]), -6.53% in assay [18] (setting [20]), -20.1% in [18] (setting [21]) and -23.9% in [18] (setting [22]).

With `CC1=C(CC(=O)O)c2cc(F)ccc2/C1=C\c1ccc(S(C)=O)cc1` (stereo not given), the Potency entry in assay [6], in assay [7], in [8], in assay [9], in assay [10] and in [11] was “inactive” throughout. The Potency result in assay [12], in [13], in [14], in [15], in assay [16] and in assay [17] was “inactive” each time. Also, the results for the activity, negative = cell killing in assay [18] (setting [19]), in assay [18] (setting [20]) and in [18] (setting [22]) were -9.8%, -10.1% and -18.8%, respectively.

For the molecule `Cc1c(O)cccc1C(=O)N[C@@H](CSc1ccccc1)[C@H](O)CN1C[C@H]2CCCC[C@H]2C[C@H]1C(=O)NC(C)(C)C`, the Potency entry in assay [7], in assay [8], in assay [9], in assay [10], in assay [11] and in assay [12] was “inactive” in each case. Also, the Potency entry in assay [13], in assay [14], in [16] and in [17] was “inactive” each time. The activity, negative = cell killing in assay [18] (setting [22]) is 0.268%. Besides, the Potency in assay [18] (tumour line A) is 6.31 µM (active); in [18] (tumour line B), 11.2 µM (active); in [18] (tumour line D) it was 20 µM (active).

Consider `CCN(CC)CCSC(=O)C(c1ccccc1)c1ccccc1`, for which the Potency entry in assay [1], in assay [2], in [4], in assay [6], in [7] and in [8] was “inactive” throughout. In addition, the Potency result in assay [9], in assay [10], in assay [11], in assay [12], in assay [13] and in assay [14] was “inactive” throughout. Moreover, the Potency entry in [15], in [16] and in assay [17] was “inactive” in each case. Moreover, the activity, negative = cell killing in [18] (setting [19]) is -17.9% and -28.9%.

For the molecule `CNCCCC1c2ccccc2C=Cc2ccccc21`, the Potency result in assay [1], in [4], in [6], in assay [10], in assay [12] and in assay [15] was “inactive” throughout. Moreover, the Potency was 21.1 µM (active) in assay [3] and 6.31 µM (active) in assay [18] (tumour line A). In addition, the activity, negative = cell killing in [18] (at 20 µM (top of the series), tumour line C) was 3.37%.

`O=C1c2c(O)cccc2Cc2cccc(O)c21`: the Potency result in assay [1], in assay [2], in assay [3], in [4], in assay [5] and in assay [6] was “inactive” throughout. For the same molecule, the Potency result in [7], in [8], in assay [9], in assay [10], in [11] and in assay [12] was “inactive” throughout. The Potency entry in assay [13], in assay [14], in assay [15], in assay [16] and in assay [17] was “inactive” throughout. Besides, the activity, negative = cell killing in assay [18] (setting [19]) was -7.97%; in [18] (setting [21]) it was -24.5%; in [18] (setting [22]), -8.57%.

Regarding `O=C1O[C@H](CO)[C@@H](O)[C@H](O)[C@H]1O`, the Potency entry in [1], in [2], in assay [3], in assay [4], in assay [5] and in [6] was “inactive” in each case. Also, the Potency result in assay [7], in [8], in assay [9], in [10], in assay [11] and in assay [12] was “inactive” throughout. For the same molecule, the Potency result in assay [13], in [14], in [15], in [16] and in assay [17] was “inactive” each time. Besides, the figures for the activity, negative = cell killing in assay [18] (setting [19]), in assay [18] (setting [20]) and in assay [18] (setting [22]) were -6.95%, 6.72% and 0.13%, respectively.
